The nature of assay [1]: qHTS assay for small molecule antagonists of retinoid X receptor alpha signaling (AID 588546; active = well fitted inhibition curve with a large enough effect in the signal ratio, with a control signal flat, not every such curve was filed as active; the % refers to the signal ratio;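 note: cells stimulated with 9-cis-retinoic acid as agonist; % is set by controls: 0 for no effect and ±100 for the full control effect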). To be noted: HEK293T RXRa-UAS-bla, beta-lactamase ratio, antagonist mode; measured here: W530 green channel, cytotoxicity proxy. Summed up: (§1)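 Beta-lactamase reporter inhibition, read as CCF4 fluorescence ratio (ex 405, em 460/530 nm) after 2 h at RT. HEK293T UAS-bla cells, 2500/well, were stimulated with 9-cis-RA at 500 or 100 nM final alongside test compound for 18 h at 37 C.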
In general terms: qHTS replaces the single test concentration by a dilution series.

Assay [2] concerns the target Retinoic acid receptor RXR-alpha (Homo sapiens) (UniProt P19793). The assay is described as above. Conditions: HEK293T RXRa-UAS-bla, beta-lactamase ratio, antagonist mode. In a few lines:
as §1

The target in assay [3] is Thyroid hormone receptor beta (Homo sapiens) (UniProt P10828). Briefly: qHTS assay for small molecule antagonists of thyroid hormone receptor beta signaling (AID 588547; active = well fitted inhibition curve with a large enough effect in the signal ratio, with a control signal flat, not every such curve was filed as active; the % refers to the signal ratio;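 note: cells stimulated with 0.4 nM T3 agonist during compound exposure; series mostly up to about 77 µM; % is set by controls: 0 for no effect and ±100 for the full control effect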). To be noted: TR-UAS-bla HEK293, beta-lactamase ratio, antagonist mode, 18 h. Summed up: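 TR-UAS-bla GripTite HEK293 cells in 2% charcoal/dextran FBS medium; compounds 0.59 nM to 92 uM with T3 at 0.4nM final, 18 h at 37 C. Beta-lactamase read by CCF4 fluorescence (460/530 nm); Hill fits gave IC50 and efficacy.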

In assay [4] the target is Voltage-gated inwardly rectifying potassium channel KCNH2 (Homo sapiens) (UniProt Q12809). Briefly: qHTS Assay for Small Molecule Inhibitors of the Human hERG Channel Activity (AID 588834).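 Note: top concentration of the series differs between compounds; % is set by controls: 0 for no effect and ±100 for the full control effect; lower thallium flux fluorescence means stronger hERG block; nearly all actives have a fitted effect of over 50% in size.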 Summed up:
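Homogeneous FluxOR thallium flux assay using hERG-expressing U2OS cells (BacMam). Compound treatment about 10 minutes preceded stimulation; reduced fluorescence taken as channel block.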

Assay [5] can be described thus: qHTS assay for small molecule agonists of the antioxidant response element (ARE) signaling pathway (AID 651741; active = well fitted activation curve with a large enough effect in the signal ratio; the % refers to the signal ratio; note: % of control where 0% means no effect). In a few lines: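 Stably integrated ARE-beta-lactamase reporter HepG2 cells; 16 h compound incubation, 37 C; LiveBLAzer FRET substrate 2 h at room temperature; fluorescence intensity.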
Assay [6] in a line: qHTS assay for small molecule activators of the p53 signaling pathway (AID 651743; active = well fitted activation curve with a large enough effect in the signal ratio, not every such curve was filed as active; the % refers to the signal ratio; note: series mostly up to about 92 µM; % of control where 0% means no effect). Conditions: HCT-116 p53RE-bla, beta-lactamase FRET ratio, 16 h; activation: stronger effect = higher value. Summed up:
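Following 16 hours of compound exposure at 37 C, HCT-116 cells bearing the p53RE-bla reporter were loaded with LiveBLAzer B/G FRET substrate for 2 hours at room temperature and fluorescence intensity was recorded.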

Assay [7] can be described thus: qHTS assay for small molecule activators of the nuclear factor-kappa B (NF-kB) signaling pathway (AID 651749; active = well fitted activation curve with a large enough effect in the signal ratio; the % refers to the signal ratio; note: series mostly up to about 77 µM; % of control where 0% means no effect). Conditions: NF-kB-bla ME-180 cells, beta-lactamase FRET ratio, 16 h; activation: stronger effect = higher value. In a few lines:
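In this qHTS format, compounds acting as activators increase NF-kB-driven beta-lactamase in ME-180 cells, measured as disrupted FRET after 16 hr exposure at 37C and 5% CO2.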

Assay [8] in a line: qHTS assay for small molecule disruptors of the mitochondrial membrane potential - 5 hr assay (AID 651755; calls by dose curve; note: % is set by controls: 0 for no effect and ±100 for the full control effect; nearly all actives have a fitted effect of over 40% in size). In a few lines:
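Read-out: ratiometric Mito-MPS fluorescence, green monomer (ex 490/em 535) vs red mitochondrial aggregate (ex 540/em 590). HepG2 cells treated 5 hr at 37C before 30 min dye loading.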

In assay [9] the target is Tumor necrosis factor (Homo sapiens) (UniProt P01375). Briefly: qHTS assay to identify small molecules that stimulate Tumor Necrosis Factor-alpha (TNF-alpha) secretion (AID 651757; active = well fitted curve in the direction sought with a large enough effect in the signal ratio; the % refers to the signal ratio; note: 0% is about no effect). Summed up:
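Human monocytic THP-1 cells are plated, treated with compound and held at 37 C for 17 hrs. Labeled anti-TNF-alpha antibody mixture is then added; after 3 hr at room temperature, TR-FRET signal reports secreted TNF-alpha.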

A short description of assay [10]: qHTS assay for environmental chemicals that activate the Aryl hydrocarbon Receptor (AhR) signaling pathway (AID 651777). Note: % of control where 0% means no effect; nearly all actives have a fitted effect of over 15% in size. Conditions: 1A2-DRE human hepatoma cells, luciferase, 24 h; activation: stronger effect = higher value. In a few lines: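 AhR activation is scored as a rise in luciferase from a stable DRE–CYP1A2 promoter construct in human hepatoma cells. Treatment lasts 24 hr at 37 C; detection uses One-Glo after 30 min at room temperature.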

Assay [11] addresses Peroxisome proliferator-activated receptor alpha (Homo sapiens) (UniProt Q07869). Briefly: qHTS assay for small molecule agonists of the peroxisome proliferator-activated receptor alpha (PPARalpha) signaling pathway (AID 651778). Note: % of control where 0% means no effect. To be noted: PathHunter PPARalpha complementation, chemiluminescence, 6 h; stronger effect = higher value. In a few lines:
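Enzyme-fragment complementation assay in which ligand-bound PPARalpha translocates and forms an active enzyme that generates chemiluminescence. Cells were plated overnight, exposed to compound for 6 hr at 37 C, and then given detection reagent for 60 min at room temperature.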

In assay [12] the target is Nuclear receptor ROR-gamma (Homo sapiens) (UniProt P51449). Briefly: qHTS assay for small molecule antagonists of the retinoid-related orphan receptor gamma (ROR-gamma) signaling pathway (AID 651802).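 Note: CHO cells with doxycycline-induced ROR-gamma expression; series mostly up to about 92 µM; % is set by controls: 0 for no effect and ±100 for the full control effect; nearly all actives have a fitted effect of over 60% in size.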 Summed up: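 Steps: cells dispensed; compound or DMSO transferred by pin tool; doxycycline added to induce the ROR response element-driven luciferase; plates held 16hr at 37C; ONE-Glo added and luminescence measured.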

Assay [13] in a line: qHTS assay for small molecule agonists of the antioxidant response element (ARE) signaling pathway measured by Nrf2-dependant transcriptional activity (AID 720636; active = well fitted curve in the direction sought with a large enough effect in the repeat runs; an effect the other way counts as inactive or inconclusive;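 note: HepG2 cells with an ARE-driven luciferase reporter; % of control where 0% means no effect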). Summed up: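 First, ARE-luc HepG2 cells attached for 6 hr at 37 C in 1% dialyzed FBS medium. Next, compound or DMSO was added and incubated 16 hr. Finally, ONE-Glo reagent was added and luminescence measured after 30 min.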

Assay [14] is described as follows: qHTS assay for small molecule antagonists of the retinoid-related orphan receptor gamma (ROR-gamma) signaling pathway - cell viability counter screen (AID 720652; active = well fitted curve in the direction sought with a large enough effect in the repeat runs; an effect the other way counts as inactive or inconclusive;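 note: CHO reporter cells with doxycycline-induced ROR-gamma expression; series mostly up to about 92 µM; compound exposure lasted 16 hr before ATP read; % is set by controls: 0 for no effect and ±100 for the full control effect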). Summed up: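 Steps: seed CHO cells bearing TET-inducible ROR and ROR response element-luciferase; rest 5 hr at 37 C; add compound, then doxycycline; incubate 16 hr; add CellTiter-Glo and read luminescence as ATP-based viability.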

Assay [15] can be described thus: qHTS assay for cell viability of HEK293 cells (AID 743288). Note: % is set by controls: 0 for no effect and ±100 for the full control effect; nearly all actives have a fitted effect of over 50% in size. To be noted: ATP luminescence (CellTiter-Glo), 18 h; max response: stronger effect = lower value. In a few lines: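 HEK293, 18 h, 37 C, ATP luminescence. Cells at 2,000/well were allowed at least 5 h to settle before dosing; CellTiter-Glo developed 30 min at RT.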
A short description of assay [16]: qHTS assay for cell viability of the p53RE-bla HCT-116 cell line (AID 743292). Note: % is set by controls: 0 for no effect and ±100 for the full control effect; nearly all actives have a fitted effect of over 55% in size. In a few lines:
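Quantitative high-throughput format: compounds in DMSO were pinned onto p53RE-bla HCT-116 cells (4,000/well) and incubated 16 h at 37 C. Total intracellular ATP, read by CellTiter-Glo luminescence, reflects viable cell number.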

Assay [17] deals with Rap guanine nucleotide exchange factor 3 (Homo sapiens) (UniProt O95398). Briefly: Confirmatory qHTS for antagonist of cAMP-regulated guanine nucleotide exchange factor 3 (EPAC1) (AID 1645880).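 Note: plate controls were DMSO only for no effect and full effect of the ATA control for full effect; nearly all actives have a fitted effect of over 55% in size.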 In a few lines:
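Released BODIPY-GDP fluoresces less than Rap1-bound BODIPY-GDP; the signal is followed at 480/540 nm at 5-min intervals over 30 min, after 5 min at room temperature. Reactions contain 100 nM EPAC1, 250 nM RAP1B-BODIPY-GDP and 50 uM GDP; results are normalized to ATA and DMSO.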

The target is the same in assay [18]. Briefly: Confirmatory qHTS for agonist of cAMP-regulated guanine nucleotide exchange factor 3 (EPAC1) (AID 1645881).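 Note: EPAC1 catalysed release of BODIPY-GDP from Rap1B seen as fluorescence loss; 100% = effect of cAMP agonist control; nearly all actives have a fitted effect of over 75% in size.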
Assay [19] has as its target Rap guanine nucleotide exchange factor 4 (Homo sapiens) (UniProt Q8WZA2). Briefly: Confirmatory qHTS for agonist of cAMP-regulated guanine nucleotide exchange factor 4 (EPAC2) (AID 1645884).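 Note: nucleotide exchange releases bodipy-GDP from Rap1 and this lowers its fluorescence; % is set by controls: 0 for no effect and ±100 for the full control effect; nearly all actives have a fitted effect of over 65% in size.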
For assay [20] the target is unchanged. Briefly: Confirmatory qHTS for antagonist of cAMP-regulated guanine nucleotide exchange factor 4 (EPAC2) (AID 1645885). Note: % is set by controls: 0 for no effect and ±100 for the full control effect; nearly all actives have a fitted effect of over 25% in size.
Assay [21] has as its target Rap guanine nucleotide exchange factor 3 (Homo sapiens) (UniProt O95398). Briefly: Counterscreen qHTS for antagonist of cAMP-regulated guanine nucleotide exchange factor 3 (EPAC1) (AID 1645888). Note: % of control where 0% means no effect. In a few lines:
(§2)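 Rap1B–BODIPY-GDP (250 nM) with 50 uM GDP; compounds pin-transferred to 9.74 nM–152 uM final (activator) or from 7.32 nM upwards (inhibitor). Fluorescence Ex/Em 480/540 nm read at 5 and 30 min, then after adding cAMP or buffer, at room temperature.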
Background: Counterscreens check selectivity or assay interference.

Assay [22] has the same target. Briefly: Counterscreen qHTS for agonist of cAMP-regulated guanine nucleotide exchange factor 3 (EPAC1) (AID 1645889). Note: % of control where 0% means no effect; nearly all actives have a fitted effect of over 40% in size. In a few lines:
as §2

Assay [23] concerns the target Nuclear receptor subfamily 1 group I member 2 (Rattus norvegicus) (UniProt Q9R1A7). Briefly: qHTS assay for small molecule activators of the rat pregnane X receptor (rPXR) signaling pathway (AID 651751; call rule not given here; note: 0% is about no effect). Conditions: rPXR reporter cells, luciferase (One-Glo), 24 h.
Assay [24] is described as follows: qHTS assay for small molecule activators of the human pregnane X receptor (PXR) signaling pathway (AID 720659; call rule not given here; note: 0% is about no effect).

Several values for one entry are separate records, joined by “and”; a condition that tells them apart may be missing. Identical values can stand only once. Inconclusive results are not listed. Activity calls are given as the source filed them. Unless noted, calls come from the whole dose curve; as a rule, active = well fitted curve in the direction sought with a large enough effect; inconclusive = small, poorly fitted or top-dose-only effect, or another doubt; inactive = no such curve, though single readings can be large; an effect the other way counts as inactive or inconclusive.

The source of these data is PubChem BioAssay (NCATS).

Rap guanine nucleotide exchange factor 3 (Homo sapiens), sequence (O95398 whole entry, looked up): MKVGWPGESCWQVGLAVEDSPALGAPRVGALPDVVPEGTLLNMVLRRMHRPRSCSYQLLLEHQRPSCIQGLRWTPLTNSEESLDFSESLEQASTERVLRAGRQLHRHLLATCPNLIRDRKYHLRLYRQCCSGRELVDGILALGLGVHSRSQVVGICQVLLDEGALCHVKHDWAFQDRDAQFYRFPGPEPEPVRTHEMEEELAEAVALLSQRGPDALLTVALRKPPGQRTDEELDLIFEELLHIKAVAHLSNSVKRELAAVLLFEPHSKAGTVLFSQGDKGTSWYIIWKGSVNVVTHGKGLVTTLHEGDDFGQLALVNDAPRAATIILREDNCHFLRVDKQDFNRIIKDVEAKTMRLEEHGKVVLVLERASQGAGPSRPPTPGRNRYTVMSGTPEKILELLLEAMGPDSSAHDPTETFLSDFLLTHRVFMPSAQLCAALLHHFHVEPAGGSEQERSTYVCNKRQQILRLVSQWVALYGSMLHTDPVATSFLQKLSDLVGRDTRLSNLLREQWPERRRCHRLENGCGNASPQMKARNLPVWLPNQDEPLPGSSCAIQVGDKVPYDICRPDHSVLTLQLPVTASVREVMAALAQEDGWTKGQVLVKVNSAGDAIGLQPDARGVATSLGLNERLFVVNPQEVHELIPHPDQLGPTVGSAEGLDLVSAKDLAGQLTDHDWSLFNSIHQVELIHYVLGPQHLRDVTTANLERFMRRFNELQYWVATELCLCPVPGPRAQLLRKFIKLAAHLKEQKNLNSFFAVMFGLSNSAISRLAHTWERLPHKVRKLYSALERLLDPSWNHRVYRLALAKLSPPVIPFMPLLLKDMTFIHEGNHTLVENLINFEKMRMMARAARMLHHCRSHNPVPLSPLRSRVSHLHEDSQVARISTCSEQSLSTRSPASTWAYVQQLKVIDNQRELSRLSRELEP
Rap guanine nucleotide exchange factor 4 (Homo sapiens), sequence (Q8WZA2 whole entry, looked up): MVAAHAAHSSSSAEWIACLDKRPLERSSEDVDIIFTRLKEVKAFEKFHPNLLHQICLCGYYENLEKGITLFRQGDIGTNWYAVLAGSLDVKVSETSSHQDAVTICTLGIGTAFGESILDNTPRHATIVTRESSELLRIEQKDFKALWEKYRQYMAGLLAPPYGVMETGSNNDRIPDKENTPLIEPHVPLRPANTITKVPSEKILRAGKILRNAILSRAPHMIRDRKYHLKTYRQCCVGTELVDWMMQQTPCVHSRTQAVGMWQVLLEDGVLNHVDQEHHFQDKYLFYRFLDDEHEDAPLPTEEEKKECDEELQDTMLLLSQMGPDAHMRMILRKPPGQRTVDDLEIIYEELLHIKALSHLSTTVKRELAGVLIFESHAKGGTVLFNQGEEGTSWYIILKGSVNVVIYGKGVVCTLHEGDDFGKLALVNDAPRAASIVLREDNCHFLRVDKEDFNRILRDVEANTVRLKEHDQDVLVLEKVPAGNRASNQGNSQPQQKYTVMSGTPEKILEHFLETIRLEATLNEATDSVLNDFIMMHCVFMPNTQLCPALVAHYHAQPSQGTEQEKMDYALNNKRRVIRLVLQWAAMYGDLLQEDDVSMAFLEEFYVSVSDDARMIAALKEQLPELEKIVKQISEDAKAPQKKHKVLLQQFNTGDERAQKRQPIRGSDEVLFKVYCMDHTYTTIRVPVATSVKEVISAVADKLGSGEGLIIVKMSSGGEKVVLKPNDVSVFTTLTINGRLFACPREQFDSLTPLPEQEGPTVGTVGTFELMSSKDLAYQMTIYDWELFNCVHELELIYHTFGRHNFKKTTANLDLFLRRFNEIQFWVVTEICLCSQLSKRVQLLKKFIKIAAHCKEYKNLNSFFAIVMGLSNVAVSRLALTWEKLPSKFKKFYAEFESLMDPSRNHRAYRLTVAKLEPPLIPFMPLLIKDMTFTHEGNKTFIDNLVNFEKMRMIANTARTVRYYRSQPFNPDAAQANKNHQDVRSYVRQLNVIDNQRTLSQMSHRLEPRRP
Retinoic acid receptor RXR-alpha (Homo sapiens), sequence (P19793 whole entry, looked up): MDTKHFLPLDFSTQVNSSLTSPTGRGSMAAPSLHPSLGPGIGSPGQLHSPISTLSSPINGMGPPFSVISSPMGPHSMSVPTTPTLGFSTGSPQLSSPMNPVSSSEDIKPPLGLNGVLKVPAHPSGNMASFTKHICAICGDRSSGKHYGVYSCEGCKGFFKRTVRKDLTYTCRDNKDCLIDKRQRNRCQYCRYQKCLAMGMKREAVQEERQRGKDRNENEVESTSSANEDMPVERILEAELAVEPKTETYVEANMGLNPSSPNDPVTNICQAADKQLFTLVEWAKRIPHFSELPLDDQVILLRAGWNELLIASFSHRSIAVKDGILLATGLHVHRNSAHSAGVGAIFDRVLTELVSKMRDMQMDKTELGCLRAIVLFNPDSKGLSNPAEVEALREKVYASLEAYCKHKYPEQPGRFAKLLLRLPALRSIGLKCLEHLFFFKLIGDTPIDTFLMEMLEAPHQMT
Peroxisome proliferator-activated receptor alpha (Homo sapiens), sequence (Q07869 whole entry, looked up, the tested form may be a part): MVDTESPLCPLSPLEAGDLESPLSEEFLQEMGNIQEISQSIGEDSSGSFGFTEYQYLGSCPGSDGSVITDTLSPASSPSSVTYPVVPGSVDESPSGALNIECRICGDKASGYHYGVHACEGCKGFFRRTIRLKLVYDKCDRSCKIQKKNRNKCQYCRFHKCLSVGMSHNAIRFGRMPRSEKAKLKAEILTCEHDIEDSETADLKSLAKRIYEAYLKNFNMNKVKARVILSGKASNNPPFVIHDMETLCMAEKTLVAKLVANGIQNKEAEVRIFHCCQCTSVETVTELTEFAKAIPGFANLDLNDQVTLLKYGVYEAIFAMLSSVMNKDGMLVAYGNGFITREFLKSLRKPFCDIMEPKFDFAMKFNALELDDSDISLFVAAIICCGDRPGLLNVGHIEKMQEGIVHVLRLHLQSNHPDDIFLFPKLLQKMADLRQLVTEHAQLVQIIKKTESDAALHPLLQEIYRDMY
Thyroid hormone receptor beta (Homo sapiens), sequence (P10828 whole entry, looked up): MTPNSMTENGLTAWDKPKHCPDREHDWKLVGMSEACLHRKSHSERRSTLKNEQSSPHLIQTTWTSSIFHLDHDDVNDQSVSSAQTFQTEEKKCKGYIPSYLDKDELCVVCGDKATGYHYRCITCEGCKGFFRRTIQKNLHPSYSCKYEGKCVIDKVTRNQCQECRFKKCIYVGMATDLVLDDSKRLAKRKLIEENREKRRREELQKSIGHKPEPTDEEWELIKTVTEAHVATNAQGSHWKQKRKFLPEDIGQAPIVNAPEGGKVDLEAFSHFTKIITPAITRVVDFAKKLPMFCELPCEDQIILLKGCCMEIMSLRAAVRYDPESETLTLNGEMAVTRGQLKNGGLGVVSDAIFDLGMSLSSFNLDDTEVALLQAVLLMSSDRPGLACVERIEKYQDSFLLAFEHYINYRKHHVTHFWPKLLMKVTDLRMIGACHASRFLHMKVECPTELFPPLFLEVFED
Nuclear receptor subfamily 1 group I member 2 (Rattus norvegicus), sequence (Q9R1A7 whole entry, looked up): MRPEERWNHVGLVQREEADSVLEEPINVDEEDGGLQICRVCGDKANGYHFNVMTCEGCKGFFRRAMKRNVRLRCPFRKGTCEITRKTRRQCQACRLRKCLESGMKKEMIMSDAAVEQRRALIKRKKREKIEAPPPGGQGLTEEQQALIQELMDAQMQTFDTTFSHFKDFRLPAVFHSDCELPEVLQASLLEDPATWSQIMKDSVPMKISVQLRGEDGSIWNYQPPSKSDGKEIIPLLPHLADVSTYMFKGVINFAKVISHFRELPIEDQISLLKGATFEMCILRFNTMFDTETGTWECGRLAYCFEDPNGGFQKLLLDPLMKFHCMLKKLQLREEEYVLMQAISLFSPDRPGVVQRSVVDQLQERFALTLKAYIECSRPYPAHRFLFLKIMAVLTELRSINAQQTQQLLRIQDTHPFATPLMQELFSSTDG
Voltage-gated inwardly rectifying potassium channel KCNH2 (Homo sapiens), sequence (Q12809 whole entry, looked up): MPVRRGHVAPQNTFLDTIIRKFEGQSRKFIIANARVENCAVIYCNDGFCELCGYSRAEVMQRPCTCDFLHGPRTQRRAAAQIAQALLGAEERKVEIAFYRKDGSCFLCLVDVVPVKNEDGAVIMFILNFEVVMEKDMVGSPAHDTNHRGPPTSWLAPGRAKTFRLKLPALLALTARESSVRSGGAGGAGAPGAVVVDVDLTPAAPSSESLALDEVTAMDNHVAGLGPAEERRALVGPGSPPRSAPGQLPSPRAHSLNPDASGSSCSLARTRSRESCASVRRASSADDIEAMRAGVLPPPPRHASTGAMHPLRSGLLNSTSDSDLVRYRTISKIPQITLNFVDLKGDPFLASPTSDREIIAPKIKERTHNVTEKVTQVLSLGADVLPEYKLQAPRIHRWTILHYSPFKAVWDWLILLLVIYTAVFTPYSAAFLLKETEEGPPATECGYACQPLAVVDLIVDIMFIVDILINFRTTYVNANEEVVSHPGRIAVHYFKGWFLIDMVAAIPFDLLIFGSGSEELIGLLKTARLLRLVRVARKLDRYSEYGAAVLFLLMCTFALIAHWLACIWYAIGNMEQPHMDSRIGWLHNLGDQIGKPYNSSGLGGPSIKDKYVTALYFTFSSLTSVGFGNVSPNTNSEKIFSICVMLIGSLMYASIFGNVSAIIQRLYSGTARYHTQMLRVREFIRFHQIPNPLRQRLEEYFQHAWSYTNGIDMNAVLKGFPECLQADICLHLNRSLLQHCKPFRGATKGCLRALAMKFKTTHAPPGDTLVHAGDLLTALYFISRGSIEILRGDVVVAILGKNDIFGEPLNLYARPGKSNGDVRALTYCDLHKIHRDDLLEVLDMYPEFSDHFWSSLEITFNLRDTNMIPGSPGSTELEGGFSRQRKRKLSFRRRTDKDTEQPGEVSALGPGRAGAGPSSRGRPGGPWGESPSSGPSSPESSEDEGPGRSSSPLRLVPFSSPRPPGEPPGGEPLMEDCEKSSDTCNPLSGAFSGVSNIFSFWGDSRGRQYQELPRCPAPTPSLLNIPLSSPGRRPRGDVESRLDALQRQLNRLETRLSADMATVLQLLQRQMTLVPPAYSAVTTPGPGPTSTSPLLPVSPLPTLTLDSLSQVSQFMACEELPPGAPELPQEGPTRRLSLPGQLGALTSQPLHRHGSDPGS

`CCCOC(=O)c1ccccc1C(=O)OCCC`: the max response in assay [1] was 3.93% and -2.34%; in assay [2], -20.7% (inactive) and -19.5% (inactive); in assay [11] it was -3.23% (inactive) and -0.333% (inactive); in assay [15], -2.21% (inactive) and -12.8% (inactive); in [23], 4.44% (inactive) and -1.18% (inactive). For the same compound, the activity change % (negative = inhibition) in assay [3] is 0.697% (inactive) and -6.62% (inactive). Further, the Potency entry in assay [4], in assay [5], in [8], in [12], in assay [14] and in assay [16] was “inactive” in each case. Besides, the Potency entry in assay [17] and in assay [18] was “inactive” in each case. The activation in assay [6] is -4.2% (inactive) and 2.37% (inactive); in assay [7], -0.812% (inactive) and -1.55% (inactive); in [10], -1.57% (inactive) and -0.202% (inactive); in assay [19] it was -6.75% [at 17.1 µM, percent relative to cAMP agonist control] (inactive); in [22] it was 23.9% [at 30.8 µM] (inactive). The compound was called inactive in assay [9], in assay [13] and in [24]. For the same compound, the activity change, negative = inhibition is -25.7% [at 12.7 µM] (inactive) in assay [20] and -2.66% [at 30.8 µM] (inactive) in [21].
